This is a sample that favours compounds with a hit; in the whole collection about 20% have one here.
HCMV inh: human cytomegalovirus inhibition | HFF cells, HCMV-luciferase reporter, 72 h; active compounds read low | activity change, negative = inhibition, % at 57.5 µM | actives 4.5% (n = 410,000); in the data active means activity change below about -60%; inconclusive means no clear call, values can overlap the other calls; inactive means above about -39%; further: on the % scale 0 is the no-effect control and ±100 the full control effect
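Compounds were evaluated in HFFs infected with an HCMV luciferase reporter virus (MOI 1 PFU/cell). Luciferase in lysates collected 72 h post infection served as the replication measure.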
Pf growth 48h: inhibits P. falciparum growth in the first generation, 48 h; P. falciparum luciferase growth in erythrocytes, 48 h; Potency, µM (series often up to 28.7 µM), without a hit: top-dose activity change, negative = inhibition, hits mostly inhibitors; actives 5.9% (n = 310,000); AID 504832; further: potency means the concentration at half of the fitted maximal effect; on the % scale 0 is the no-effect control and ±100 the full control effect
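In quantitative HTS format, infected erythrocytes bearing luciferase-reporter parasites were treated for a single generation at 37 C. Luminescence after adding detection reagent served as the growth measure.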
CHX counter: affects cycloheximide protein synthesis inhibition readout, counter-screen | actives 12% (n = 300,000) | max response, % | cell reporter, cycloheximide protein synthesis inhibition counterscreen | AID 2314; in the data active means max response mostly above about 13%, no sharp cut-off; inactive means mostly below about 14%; further: read at 38.3 µM for the half of the compounds with a filed dose; 0% is about no effect
Pf growth 96h: P. falciparum growth inhibition at 96 hour, primary screen for plastid delayed-death inhibitors; Potency, µM (top dose mostly 28.7 µM), inactives show at the top dose activity change, negative = inhibition, usual class: inhibitors; actives 6.9% (n = 320,000); AID 504834; P. falciparum luciferase reporter growth, 96 h; further: potency means the concentration at half of the fitted maximal effect; on the % scale 0 is the no-effect control and ±100 the full control effect
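Luminescence readout: decreased luciferase signal marks inhibited growth of reporter-expressing P. falciparum in infected red cells (2% hematocrit, 0.05% parasitemia final), exposed to compound two generations (96 h, 37 C, 5% CO2).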
Shiga toxin inh: inhibitors of Shiga toxin in Vero cells. Vero cells, Shiga toxin protein synthesis inhibition reporter. inhibition, % at 38.7 µM. actives 9.2% (n = 290,000). AID 2315; in the data active means inhibition mostly above about 28%, no sharp cut-off; inactive means mostly below about 43%; further: 0% is about no effect
Active calls of the source: *; i = inactive; ? = inconclusive; . = no result given; + = active, no number. Unless noted, the call rests on the fitted dose curve; in most records, active means well fitted inhibition curve with a large enough effect; inconclusive means small, poorly fitted or top-dose-only effect, or another doubt; inactive means no such curve, though single readings can be large or run the other way.

SMILES	HCMV inh	Pf growth 48h	CHX counter	Pf growth 96h	Shiga toxin inh
COc1ccccc1NC(=O)c1sc2nc(C)c(C(=O)Nc3ccc(C)cc3C)c(-c3cccs3)c2c1N	-21	.	.	.	.
Cc1ccc2ccc3c(c2n1)NS(=O)(=O)c1ccc(C(F)(F)F)cc1-3	.	.	-4	.	-4
N#Cc1cccc(Nc2c3c(nc4ccccc24)CCC3)c1	-17	?	-2	-19%	-10
Cn1cnnc1SCC(=O)Nc1ccc2nc(SCc3ccccc3Cl)sc2c1	-18	-6%	19*	?	+
COc1ccc(Cn2c(-c3ccc(C)cc3)nc3c(c(=O)c4ccccc4n3C)c2=O)cc1	55	13µM*	-5	?	-11
Cc1ccc(C2CC(c3ccccc3OC(F)F)Nc3ncnn32)cc1 (stereo unspecified)	-26	12µM*	-1	.	-11
CC(C)(C)c1cc(CCC(=O)NNC(=O)c2ccco2)cc(C(C)(C)C)c1O	-27	-8%	-1	?	6
Cc1cc(C(=O)N=Nc2c(O)n(C)c3ccccc23)c(C)o1	25	126%	27*	161%	-5
O=c1cc(-c2ccccc2)oc2ccc(O)cc12	43	83%	32*	89%	64*
CCCCC(=O)Nc1cnc(NC(=O)c2cccs2)cc1C	103	95%	31*	9%	.
COc1ccc(C2c3ccc(O)cc3Oc3ncn4nc(-c5ccncc5)nc4c32)cc1OC (stereo unspecified)	33	1.3µM*	-1	3.3µM*	-6
O=C(CCC1N=C2c3ccccc3N=C(SCc3ccc(F)cc3)N2C1=O)NCc1ccco1 (stereo unspecified)	-27	?	19*	?	30
CCOC(=O)Cn1nnc(-c2ccc(SC)cc2)n1	40	24%	47*	.	67*
COc1cc(NS(C)(=O)=O)ccc1Nc1c2ccccc2nc2ccccc12	-97*	1µM*	.	0.93µM*	.
Cc1ccc2nc(-c3ccc(N)cc3)sc2c1	-33	0%	30*	i	11
c1ccc(CSc2nnc3ccc(-c4ccco4)nn23)nc1	-25	48%	34*	?	67*
CCCN1CCC(N2CCN(c3ccc([N+](=O)[O-])cc3)CC2)CC1	8	?	1	5.9µM*	-16
Cc1[nH]c2ccccc2c1-c1nc(N)sc1C	-27	7%	8	22%	-5
CC(Oc1ccccc1)C(=O)Nc1ccc(C(=O)OCc2cc(=O)n3nc(C(C)C)sc3n2)cc1 (stereo unspecified)	29	.	.	.	.
CS(=O)(=O)Nc1cccc(C2=NN(S(=O)(=O)c3ccccc3)C(c3ccco3)C2)c1 (stereo unspecified)	-11	-26%	16*	-1%	37
Cc1ccc(S(=O)(=O)N(C)c2ccc3c(c2)C(=O)c2ccccc2-3)cc1	52	.	.	.	.
CCCCNC(=O)c1nc2cc(C)c(C)cc2nc1-c1ccc2c(c1)OCO2	31	.	.	.	.
O=[N+]([O-])c1cc(S(=O)(=O)NCCN2CCOCC2)ccc1Sc1nnnn1-c1ccccc1	-89*	13µM*	16*	?	10
CCN1/C(=C/c2ccc3cc(C)cc(C)c3[n+]2CC)Sc2cc(C)ccc21	-100*	12µM*	3	2%	-16
COc1cccc2c1Oc1ncccc1N(C(=O)CCC(=O)NCc1cccc(C)c1)C2	10	-6%	-3	?	-2
SMILES	HCMV inh	Pf growth 48h	CHX counter	Pf growth 96h	Shiga toxin inh
CCCN(CC1CC1)C(=S)NC(=O)c1cc(Br)ccc1Cl	14	13µM*	.	?	.
Cc1ccc(-c2nnn(CC(=O)N(CC(=O)NC3CCCCC3)c3cccc(F)c3)n2)o1	-22	?	-8	18%	-8
N#C/C(=C/c1ccc(Sc2nc3ccccc3[nH]2)o1)c1ccccc1F	-102*	7%	-2	.	27
CCCn1nc(C(=O)NNC(=O)Cc2ccc(S(=O)(=O)N3CCOCC3)s2)c2ccccc2c1=O	-5	12µM*	.	?	.
Cc1ccc(OCC(=O)N/N=C/c2cccnc2)cc1C	7	-25%	4	9%	-11
CCOC(=O)Nc1ccc2c(c1)N(CCCN(C)C)c1ccccc1CC2	-15	?	-5	13µM*	0
Cc1ccc(Sc2ncccc2C(=O)NCc2cc([N+](=O)[O-])ccc2O)c(C)c1	-10	-20%	66*	?	104*
COc1ccc(OC)c(Nc2c3c(nc4ccccc24)CCC3)c1	-79*	?	-4	?	-2
CCn1c(=N)n(CCOc2ccc(Br)cc2)c2ccccc21	-101*	.	.	.	.
CCOC(=O)C(Cc1ccccc1)C(=O)NCc1ccccc1 (stereo unspecified)	-6	21%	-2	3.3µM*	2
CC1CC(N(C(=O)c2ccco2)c2ccccc2)c2ccccc2N1C(=O)c1ccco1 (stereo unspecified)	32	.	-5	?	-6
COC(=O)c1ccc(NC(=O)C(=O)NCCc2sc3nc(-c4ccc(OC)cc4)nn3c2C)cc1	67	.	.	.	.
O=C(CCS(=O)(=O)c1ccccc1)Nc1ccccn1	-24	30%	8	26%	9
CCOc1ccc(-n2c(SC)nc3c(c2=O)SCC3)cc1	-13	-8%	-3	?	-11
COc1cccc(-c2c(-c3cc(OC)cc(OC)c3)n(C)c3ccc(-c4ccc5cc[nH]c5c4)cc23)c1	4	.	.	.	.
Cc1ccc(NC(=O)C2CCN(C(=O)c3ccc(F)cc3)CC2)nc1	-27	0%	.	0%	.
CCN1C(=O)[C@@H]2[C@@H](c3ccc(-c4ccc(OC)cc4)c(OC)c3)N3CCCC[C@@]3(C(=O)OC)[C@@H]2C1=O	15	2.9µM*	.	4.1µM*	.
O=C(c1ccc(S(=O)(=O)N2CCCCC2)cc1)N1CCN(Cc2ccc3c(c2)OCO3)CC1	-19	?	-4	?	23
Cc1ccc(-n2c(C)cc(C(=S)N3CCOCC3)c2C)cc1C	-12	?	-1	10µM*	15
Cc1nnc(SCc2c(Cl)cccc2Cl)s1	17	21%	32*	78%	60*
COc1ccccc1NS(=O)(=O)c1cccc(NC(=O)NC2CCCCC2)c1	-76*	-3%	-2	-6%	-10
Cc1c(C)c2ccc(OC(C)C(=O)N3CC[C@@]4(O)CCCC[C@H]4C3)c(C)c2oc1=O (stereo partly specified)	32	?	3	?	1
COc1ccccc1CCc1nnc(CCC(=O)NCC(C)Oc2cccnc2)o1 (stereo unspecified)	28	21%	1	17µM*	-2
O=S(=O)(c1ccccc1)N1CCN(c2cc(-c3ccccc3)nc3ncnn23)CC1	-91*	?	-3	?	10
CCC(C)(C)NC(=O)CN(C(=O)CCC(=O)Nc1ccccn1)c1ccc2c(c1)OCO2	-15	-17%	-4	-24%	-7
CC(C)(C)C(=O)COC(=O)c1ccc(N)c([N+](=O)[O-])c1	-19	32%	43*	44%	83*
